Assay results taken from PubChem BioAssay AID441 (NMMLSC, 2006).
In all, about 24,000 compounds went through this assay and about 70 (0.3%) were called active. What follows is part of a selection rich in actives, with near analogues and random picks from the rest. A number with no mark means an inactive call. Rule as the data show it: active = inhibition above about 30%; inconclusive = no clear call, values can overlap the other calls; inactive = below that.

Biological target: N-formyl peptide receptor 2 (Homo sapiens) (UniProt P25090)
Sequence (P25090 whole entry, looked up): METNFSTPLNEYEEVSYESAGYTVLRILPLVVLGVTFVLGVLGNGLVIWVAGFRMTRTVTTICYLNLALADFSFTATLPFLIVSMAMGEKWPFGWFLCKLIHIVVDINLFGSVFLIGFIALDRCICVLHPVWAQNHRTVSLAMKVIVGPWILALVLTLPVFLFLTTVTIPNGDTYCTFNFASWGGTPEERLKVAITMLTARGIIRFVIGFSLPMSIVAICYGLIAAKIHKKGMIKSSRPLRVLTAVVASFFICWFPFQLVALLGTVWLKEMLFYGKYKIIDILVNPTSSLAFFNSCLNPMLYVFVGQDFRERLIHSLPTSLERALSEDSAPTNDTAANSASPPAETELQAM
Test: small molecules displacing FPRL1 fluorescent ligand – cell-based, FPR counter-screen, flow cytometry, primary screen (AID 441);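 also: 0% = buffer alone and 100% = receptor blocker peptide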
Settings: FPRL1-expressing cells, fluorescent ligand binding inhibition, stronger effect = higher value, concentration not given here

Row | Structure (SMILES) | inhibition
1 | CCOC(=O)C1CCCN(Cc2nc(N)nc(Nc3ccc(C)cc3)n2)C1 (stereo not drawn) | -0.4%
2 | Cc1ccccc1CSc1nnc(Cn2c(=O)sc3ccccc32)n1C | 5.5%
3 | O=C1CC(c2cccc(F)c2)C2=C(CCCC2=O)N1 (stereo not drawn) | 4.1%
4 | COCCCN(C(=O)Cn1ncc2c(=O)oc3ccc(C)cc3c21)C(C)c1ccncc1 (stereo not drawn) | -4.1%
5 | CCOC(=O)c1nnn(-c2nonc2OC)c1-c1ccccc1 | 5.9%
6 | CCOC(=O)c1ccc(-n2c(C)nc3c(cnn3-c3ccccc3C)c2=O)cc1 | -6%
7 | Cc1nc2ccc(S(=O)(=O)NCC(=O)O)cc2s1 | 6.9%
8 | CCn1ncc(Br)c1C(=O)Nc1cc(C)ccc1F | -0.1%
9 | CCOC(=O)c1ccn(-c2nc(-c3ccco3)cc(C(F)(F)F)n2)n1 | 2.5%
10 | CC(C)Nc1nc(N(c2ccccc2)c2ccccc2)nc(-n2ccnc2)n1 | -7.8%
11 | CCOC(=O)C1C(=O)C=C(c2ccc(OC)cc2)CC1c1ccco1 (stereo not drawn) | -6.4%
12 | O=C1CC(c2ccccc2)CC(O)=C1C=NCCN1CCOCC1 (stereo not drawn) | 1.2%
13 | CCOC(=O)c1[nH]c2c(c1C)C(=O)CC(c1ccc(N(C)C)cc1)C2 (stereo not drawn) | -0.6%
14 | Cn1c(=O)cc(SCC(=O)N2CCN(C(=O)c3ccco3)CC2)c2ccccc21 | -1.6%
15 | CC(=O)c1c(C)[nH]c(C(=O)NCCCN2CCCC2)c1C | 2.2%
16 | COc1cccc(-c2nc3n(n2)C(c2ccccc2Cl)C(C(N)=O)=C(C)N3)c1 (stereo not drawn) | -2.8%
17 | CN1C(=O)c2ccccc2C(C(=O)NCCCN2CCCC2)C1c1c[nH]c2ccccc12 (stereo not drawn) | -4.5%
18 | COc1ccc(-c2noc(-c3cccc(OC)c3OC)n2)cc1OC | -2.6%
19 | CCCS(=O)(=O)N1CCCC(C(=O)NCCN2CCCCC2C)C1 (stereo not drawn) | 3.4%
20 | Clc1ccc(Cc2nn3c(-c4ccncc4)nnc3s2)cc1 | 54.5% (active)
21 | Cc1ccccc1-n1nnc2c(=O)oc3ccccc3c21 | -2.1%
22 | C/C(=C(\C#N)C(=O)NCCCN1CCOCC1)N(C)C | -7.6%
23 | CCN1CCN(c2ncnc3c2oc2nc(C)c4c(c23)CC(C)(C)OC4)CC1 | 1.2%
24 | O=C(O)C1CCCCC1C(=O)Nc1ccc(Cl)cc1 (stereo not drawn) | -0.4%
25 | Cc1cc(C)c(C#N)c(SCc2[nH]nc3c2C(c2ccccc2)C(C#N)=C(N)O3)n1 (stereo not drawn) | -9.6%
26 | Cc1nc2ccccc2c2oc(C(=O)NCC3CCCO3)cc12 (stereo not drawn) | 3.5%
27 | NC(=O)CCCC1=NS(=O)(=O)c2ccccc2N1 | -3.9%
28 | COc1ccccc1CNC(=O)Cn1cc2c(n1)CCCC2 | -1.9%
